Source: PubChem BioAssay AID1619 (SRMLSC, 2009)
In all, about 220,000 compounds went through this assay and about 830 (0.38%) were called active.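 Rule for the calls: active = compound inhibiting the enzyme by more than half at any dose during confirmatory dose-response retesting; inconclusive = strong single-dose inhibitors picked by rank but not retested; inactive = the rest.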 Only a sample is shown. Potency and affinity values are given separately.

These compounds were tested against Leucine aminopeptidase (Plasmodium falciparum (isolate 3D7)) (UniProt Q8IL11) (assay: P. falciparum M17LAP inhibitors, primary screen, biochemical, fluorogenic H-Leu-NHMec substrate, 1536-well (AID 1619;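 note: plate controls were full reaction with DMSO carrier for no effect and no enzyme background for full effect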)). Conditions: recombinant M17LAP, H-Leu-NHMec fluorogenic kinetic assay; at 30 µM; active compounds read high.
Chain of Leucine aminopeptidase (Plasmodium falciparum (isolate 3D7)) (Q8IL11 whole entry, looked up): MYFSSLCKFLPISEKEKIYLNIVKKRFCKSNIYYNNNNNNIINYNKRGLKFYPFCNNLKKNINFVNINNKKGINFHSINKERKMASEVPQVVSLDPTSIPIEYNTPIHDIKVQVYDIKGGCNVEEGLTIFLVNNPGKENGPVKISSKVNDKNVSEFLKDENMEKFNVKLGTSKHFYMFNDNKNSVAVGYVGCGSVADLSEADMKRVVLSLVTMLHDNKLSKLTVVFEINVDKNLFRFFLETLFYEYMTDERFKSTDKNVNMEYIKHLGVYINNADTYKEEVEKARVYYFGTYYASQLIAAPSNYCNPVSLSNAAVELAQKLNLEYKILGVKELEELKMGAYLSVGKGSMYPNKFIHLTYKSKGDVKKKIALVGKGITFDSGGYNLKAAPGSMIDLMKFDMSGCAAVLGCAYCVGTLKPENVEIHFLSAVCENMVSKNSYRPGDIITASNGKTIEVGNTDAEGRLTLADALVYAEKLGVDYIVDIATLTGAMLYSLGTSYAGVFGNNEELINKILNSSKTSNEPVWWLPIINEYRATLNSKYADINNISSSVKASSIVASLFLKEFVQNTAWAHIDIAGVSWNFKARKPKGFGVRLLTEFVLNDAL

inhibition, inactive:
CC1(C(=O)OCC(=O)Nc2ccccc2)CC1(Cl)Cl (stereo unspecified) 1.25%
CCN(C(=O)Cn1cnc2cc([N+](=O)[O-])ccc2c1=O)C1CCS(=O)(=O)C1 (stereo unspecified) 12.2%
Cc1ccc(-c2nc(N=Nc3ccc(O)cc3)n[nH]2)cc1 12.9%
Oc1ccc(-c2cccc(-c3ccc(O)cc3)n2)cc1 1.28%
CCOc1ccc(/C=C2\SC(=S)N(CCC(=O)O)C2=O)cc1 6.65%
O=C(O)c1ccc(N2C(=O)CC(N3C(=O)/C(=C/c4ccc(Cl)cc4)SC3=S)C2=O)cc1 (stereo unspecified) 6.02%
Cc1ccc(NC(=O)/C=C/c2ccco2)nc1 11.5%
O=C(Nc1ccccc1N1CCCC1)c1ccc([N+](=O)[O-])cc1Cl 9.68%
CCCCN1C(=O)/C(=C/C=C2\SCCN2C)SC1=S -4.21%
CCN1C(=O)/C(=C/C=C2/SCCN2C)SC1=S -8.41%
Cc1ccc(S(=O)(=O)N(CC(=O)Nc2ccccc2C(=O)O)c2ccccc2)cc1 4.48%
Cc1ccc(S(=O)(=O)N(CC(=O)Nc2ccccc2C(=O)O)c2ccccc2C)cc1 2.3%
COc1ccc2sc(C)[n+](C)c2c1 -2.85%
COc1ccc(N2C(=O)c3ccccc3C2=O)cc1 -7.95%
COc1ccc(C(O)(C(=O)NNc2ccc(C)cc2)c2cccs2)cc1 (stereo unspecified) 15.2%
O=[N+]([O-])c1ccc(-c2cc(-c3ccncc3)nc3ccc4ccccc4c23)cc1 -5.09%
CC1=C(O)C(=O)OC1c1c(Cl)cccc1Cl (stereo unspecified) -5.75%
CCCCSc1nc(C)[nH]c1[N+](=O)[O-] -54.3%
Cc1ccc(Nc2ncnc3nc[nH]c23)cc1Cl 6.48%
COc1ccccc1Nc1ncnc2nc[nH]c12 38.3%
Cc1ccc(-c2nnc(SCC(=O)N/N=C/c3c(C)nn(-c4ccccc4)c3C)n2-c2ccccc2)cc1 -0.81%
CC(Sc1ccccc1)C(=O)Nc1ccc(S(=O)(=O)N2CCOCC2)cc1 (stereo unspecified) 11.8%
CC(Sc1ccc(Cl)cc1)C(=O)Nc1ccc(S(=O)(=O)N2CCOCC2)cc1 (stereo unspecified) 1.19%
CCc1ccccc1NC(=O)C1C(c2ccccc2)C1(Cl)Cl (stereo unspecified) -8.78%
O=C(Nc1ccccc1NC(=O)c1c(F)c(F)c(F)c(F)c1F)c1c(F)c(F)c(F)c(F)c1F 8.25%
CC(C)N(Cc1nc(-c2ccc3c(c2)OCO3)no1)Cc1nccn1C -7%
Cc1[nH]nc2c1C1(CCN(Cc3ccccc3)CC1)C(C#N)=C(N)O2 42.9%
CC(C)c1[nH]nc2c1C1(CCN(Cc3ccccc3)CC1)C(C#N)=C(N)O2 30.2%
Cc1sc(NC(=O)c2cccc([N+](=O)[O-])c2)c(C(N)=O)c1-c1ccc(C(C)(C)C)cc1 6.91%
Cc1csc(NC(=O)[C@@H]2CCCN2C(=O)c2cccs2)n1 -1.96%
CC1=C(C(=O)OCc2ccccc2)C(c2ccc(Cl)cc2)NC(=O)N1CCCCCC(=O)O (stereo unspecified) 47.3%
CC1=C(C(=O)OCc2ccccc2)C(c2ccc(Cl)cc2Cl)NC(=O)N1CCCC(=O)O (stereo unspecified) 0.51%
N#Cc1ccc(C(=O)CSc2n[nH]c(=O)n2Cc2ccco2)cc1 -0.26%
COc1ccc(Cc2nnc(NS(=O)(=O)c3ccccc3)s2)cc1 52.4%
COc1ccc(Cc2nnc(NS(C)(=O)=O)s2)cc1 11.1%
O=C(O)COc1ccc(NC(=O)c2cccs2)cc1 16.1%
COc1ccc(NC(=O)c2cccs2)cc1 -8.71%
Cc1cccc(Oc2ccc(NC(=O)c3ccccc3C(=O)O)cc2)c1 2.06%
O=C(Nc1cccc(Oc2ccc(C(=O)O)c(C(=O)O)c2)c1)c1ccc(-c2ccccc2)cc1 38.5%
CC(=O)Nc1ccccc1N(CC(O)Cn1c2ccccc2c2ccccc21)S(=O)(=O)c1ccc(C)cc1 (stereo unspecified) 11.1%
CC(=O)CSc1nnc(Cc2ccc3c(c2)OCO3)o1 -2.53%
Cc1ccc(NC(=O)CN2C(=O)N/C(=C/c3ccc(C)s3)C2=O)cc1 -4%
Cc1ccc(NC(=O)CN2C(=O)N/C(=C/c3ccc(C)o3)C2=O)cc1 71.1%
CCn1cc(C(=O)OCC(=O)N2C(C)CCCC2C)c(=O)c2ccc(C)nc21 (stereo unspecified) 0.44%
CCCSc1nc(O)c(C2OC(=O)c3c2ccc(OC)c3OC)c(=O)n1-c1ccccc1 (stereo unspecified) 31.4%
CCSc1nc(O)c(C2OC(=O)c3c2ccc(OC)c3OC)c(=O)n1CC (stereo unspecified) 41.4%
CCCCSc1nc(O)c(C2OC(=O)c3c2ccc(OC)c3OC)c(=O)n1C (stereo unspecified) 44.3%
CCCCSc1nc(O)c(C2OC(=O)c3c2ccc(OC)c3OC)c(=O)n1-c1ccccc1 (stereo unspecified) 32%
CC1=CCC2C(=O)N(c3ccc(Br)cc3C)C(=O)C2C1 (stereo unspecified) -2.62%
COc1cc(C(=O)O)cc(NC(=O)c2cccs2)c1OC 27%
CC(NS(=O)(=O)c1ccccc1)C(c1cccs1)N1CCOCC1 (stereo unspecified) 3.6%
CCOc1ncccc1C(=O)OCC(=O)NCc1ccc2c(c1)OCO2 -8.27%
O=C(COC(=O)c1cccc(S(=O)(=O)N2CCOCC2)c1)Nc1ncc(C(F)(F)F)cc1Cl 4.29%
C/C(CC(=O)Nc1cc(C)ccn1)=N\NC(=O)C(=O)Nc1cccc(C)c1 17.6%
C/C(CC(=O)Nc1cc(C)ccn1)=N\NC(=O)c1cccc(C)c1 36.6%
CC(=O)CSc1ncnc2c1cnn2-c1ccccc1 -3.85%
c1ccc(CSc2ncnc3c2cnn3-c2ccccc2)cc1 6.75%
O=C(O)c1cccc(-n2cccc2/C=C2\NC(=O)N(Cc3ccc(F)cc3)C2=O)c1 14.1%
O=C1N/C(=C/c2cccn2-c2ccccc2)C(=O)N1Cc1ccccc1F 2.46%
COc1ccc(C(=O)OCC(=O)Nc2nc3c(F)c(F)c(F)cc3s2)cc1OC -4.12%
CCOc1ccccc1OCC(=O)Nc1nnc(COC)s1 -14%
COc1cccc(-c2cc(=O)[nH][nH]2)c1 -0.06%
COc1ccc(-c2cn(-c3cccc(C)c3)c(=O)[nH]2)cc1OC 12.5%
COc1ccc(-c2c[nH]c(=O)[nH]c2=O)cc1OC 7.18%
COc1ccc(-c2cc(=O)[nH]c(=O)[nH]2)cc1 6.04%
Cn1nc(-c2ccc(NCCO)c([N+](=O)[O-])c2)c2ccccc2c1=O -6.44%
Cc1nn(-c2ccccn2)c(N)c1N=O 13.8%
O=C(CN1C2=NCCCN2c2ccccc21)c1cccs1 -10.1%
CCN1C(=O)/C(=C/c2cccs2)SC1=Nc1ccc(OC)cc1 -1.72%
COc1ccc(OCC(=O)Nc2cccc(C(=O)Nc3ccccc3C(=O)O)c2)cc1 37%
CC(C)c1ccc(OCC(=O)Nc2cccc(C(=O)Nc3ccccc3C(=O)O)c2)cc1 5.28%
Cc1cc2nc(SC(C)C(=O)O)[nH]c2cc1C (stereo unspecified) 19.5%
CC(Sc1nc2ccccc2[nH]1)C(=O)O (stereo unspecified) 4.99%
COc1ccc(-n2nc(N)c3c(=O)oc(N(C)C)nc32)cc1 3.39%
COC(=O)c1cccc(CN2C(=O)SC(Nc3ccccc3)C2=O)c1 (stereo unspecified) 2.34%
O=C(O)CN1C(=O)SC(Nc2ccccc2)C1=O (stereo unspecified) 15.1%
Cc1ccc(NC2SC(=O)N(Cc3cccc(C(=O)O)c3)C2=O)c(C)c1 (stereo unspecified) -1%
COC(=O)c1cccc(CN2C(=O)SC(Nc3ccc(C)cc3)C2=O)c1 (stereo unspecified) 2.69%
NC(=O)CN(c1ccccc1)C1SC(=O)N(Cc2ccccc2)C1=O (stereo unspecified) -3.19%
Cc1ccc(N(CC(N)=O)C2SC(=O)N(Cc3ccccc3)C2=O)cc1 (stereo unspecified) 8.98%
O=C1Nc2ccccc2S/C1=C/c1cccs1 4.97%
CCCCCCOc1cccc(N)c1 -6.2%
COc1ccc(S(=O)(=O)N(CC(=O)N/N=C/c2cccs2)c2cc(C)cc(C)c2)cc1OC -9.62%
Cc1ccc(O)c(CNn2cnnc2)c1 -3.08%
C/C(=N\O)c1oc2ccc3c(C)cc(=O)oc3c2c1C 2.81%
COc1nc(N(CC(N)=O)S(=O)(=O)c2ccccc2)nc(C)c1Cl -8.61%
Cc1ccc(-n2nnnc2CN2CCCCC2)cc1 -0.54%
COC(=O)c1scc(C)c1N/N=C(\C)c1cc(F)c(Cl)cc1F -1.99%
Cn1ncc(Cl)c1C(=O)N/N=C/c1cc2c(cc1[N+](=O)[O-])OCO2 10.6%
CCCc1ncc(C(O)c2ccc(OC)cc2)n1C (stereo unspecified) -6.37%
Cc1ccc(NC(=O)CN(C)C(=O)CSc2nc3ccccc3o2)cc1 3.63%
Cc1ccc(Oc2ccc(NC(=O)CSc3n[nH]c(N)n3)cc2)cc1 -7.16%
Cc1ccc(NC(=O)CN(C)C(=O)CSc2nc(C)cs2)cc1 -4.97%
Cc1ccc(CNC(=O)CSc2n[nH]c(N)n2)cc1 16.9%
CCn1ncc(/C=N\NC(=O)c2ccc3c(c2)c(C)c(C)n3Cc2ccccc2)c1C 8%
Cc1c(C(=O)N2CCN(Cc3ccc4c(c3)OCO4)CC2)cccc1[N+](=O)[O-] 11.8%
